# Only a selection was taken, and the strongest signals are over-represented in it overall.
# Legend:
# Experiment in all cases: glycan array binding signal (z-score within array); higher = stronger binding
# Details in all cases: glycan notation: IUPAC condensed, linker removed
# [1] = biological target: Fuc(a1-2)Gal(b1-3)GalNAc(b1-3)Gal(a1-4)Gal(b1-4)Glc
# In short: (§1)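 The Consortium for Functional Glycomics database supplied 3228 glycan arrays, of which those lacking an available protein sequence were dropped. The binding signal, a within-array Z-score, was averaged across arrays of the same protein sequence and across linkers. Negative scores can be read as non-binding.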
# [2] = biological target: Fuc(a1-2)Gal(b1-3)GlcNAc(b1-3)[Neu5Ac(a2-6)Gal(b1-4)GlcNAc(b1-6)]Gal(b1-4)Glc
# In short: as §1
# [3] = biological target: Fuc(a1-2)Gal(b1-4)[Fuc(a1-3)]GlcNAc(b1-2)Man(a1-3)[Fuc(a1-2)Gal(b1-4)[Fuc(a1-3)]GlcNAc(b1-2)Man(a1-6)]Man(b1-4)GlcNAc(b1-4)GlcNAc
# In short: as §1
# [4] = biological target: Fuc(a1-2)[Gal(a1-3)]Gal(b1-4)Glc
# In short: as §1
# [5] = biological target: Fuc(a1-2)[GalNAc(a1-3)]Gal(b1-3)GalNAc(a1-3)[Fuc(a1-2)]Gal(b1-4)GlcNAc
# In short: as §1
# [6] = biological target: Fuc(a1-2)[GalNAc(a1-3)]Gal(b1-3)GlcNAc
# In short: as §1
# [7] = biological target: Fuc(a1-3)[Gal(b1-4)]Glc6S
# In short: as §1
# [8] = biological target: Gal(b1-3)Gal(b1-4)GlcNAc(b1-2)Man(a1-3)[Gal(b1-3)Gal(b1-4)GlcNAc(b1-2)Man(a1-6)]Man(b1-4)GlcNAc(b1-4)GlcNAc
# In short: as §1
# [9] = biological target: Gal(b1-3)[Fuc(a1-4)]GlcNAc
# In short: as §1
# [10] = biological target: Gal(b1-3)[Neu5Ac(a2-6)]GalNAc
# In short: as §1
# [11] = biological target: Gal(b1-4)GlcNAc
# In short: as §1
# [12] = biological target: Gal(b1-4)GlcNAc(b1-2)Man(a1-3)Man(b1-4)GlcNAc(b1-4)GlcNAc
# In short: as §1
# [13] = biological target: Gal(b1-4)GlcNAc(b1-2)Man(a1-3)[GlcNAc(b1-2)Man(a1-6)]Man(b1-4)GlcNAc(b1-4)GlcNAc
# In short: as §1
# [14] = biological target: Gal(b1-4)GlcNAc(b1-2)[Gal(b1-4)GlcNAc(b1-4)]Man(a1-3)[GlcNAc(b1-4)][Gal(b1-4)GlcNAc(b1-2)Man(a1-6)]Man(b1-4)GlcNAc(b1-4)GlcNAc
# In short: as §1
# [15] = biological target: Gal(b1-4)GlcNAc(b1-2)[Gal(b1-4)GlcNAc(b1-4)]Man(a1-3)[GlcNAc(b1-4)][Gal(b1-4)GlcNAc(b1-2)[Gal(b1-4)GlcNAc(b1-6)]Man(a1-6)]Man(b1-4)GlcNAc(b1-4)GlcNAc
# In short: as §1
# [16] = biological target: Gal(b1-4)GlcNAc(b1-2)[Gal(b1-4)GlcNAc(b1-6)]Man(a1-6)[GlcNAc(b1-4)][Gal(b1-4)GlcNAc(b1-2)Man(a1-3)]Man(b1-4)GlcNAc(b1-4)GlcNAc
# In short: as §1
# [17] = biological target: Gal(b1-4)GlcNAc(b1-3)GalNAc
# In short: as §1
# [18] = biological target: Gal(b1-4)GlcNAc(b1-3)[Gal(b1-4)GlcNAc(b1-6)]Gal(b1-4)GlcNAc
# In short: as §1
# [19] = biological target: Gal(b1-4)GlcNAc(b1-3)[Gal(b1-4)GlcNAc(b1-6)]GalNAc
# In short: as §1
# [20] = biological target: GalNAc(a1-3)GalNAc(b1-3)Gal(a1-4)Gal(b1-4)Glc
# In short: as §1
# [21] = biological target: GlcNAc(b1-2)Man(a1-3)[GlcNAc(b1-4)][GlcNAc(b1-2)Man(a1-6)]Man(b1-4)GlcNAc(b1-4)GlcNAc
# In short: as §1
# [22] = biological target: GlcNAc(b1-3)[GlcNAc(b1-6)]GlcNAc(b1-4)GlcNAc
# In short: as §1
# [23] = biological target: GlcNAc(b1-4)[GlcNAc(b1-6)]GalNAc
# In short: as §1
# [24] = biological target: GlcNAc6S(b1-3)Gal(b1-4)GlcNAc
# In short: as §1
# [25] = biological target: Man(a1-2)Man(a1-2)Man(a1-6)[Man(a1-3)]Man
# In short: as §1
# [26] = biological target: Man(a1-2)Man(a1-3)[Man(a1-2)Man(a1-6)]Man
# In short: as §1
# [27] = biological target: Man(a1-2)Man(a1-3)[Man(a1-2)Man(a1-6)]Man(a1-6)[Man(a1-2)Man(a1-2)Man(a1-3)]Man
# In short: as §1
# [28] = biological target: Man(a1-2)Man(a1-3)[Man(a1-2)Man(a1-6)]Man(a1-6)[Man(a1-2)Man(a1-2)Man(a1-3)]Man(b1-4)GlcNAc(b1-4)GlcNAc
# In short: as §1
# [29] = biological target: Man(a1-2)Man(a1-6)[Man(a1-3)]Man(a1-6)[Man(a1-2)Man(a1-2)Man(a1-3)]Man
# In short: as §1
# [30] = biological target: Man(a1-2)Man(a1-6)[Man(a1-3)]Man(a1-6)[Man(a1-2)Man(a1-2)Man(a1-3)]Man(b1-4)GlcNAc(b1-4)GlcNAc
# In short: as §1
# [31] = biological target: Man(a1-3)[Man(a1-6)]Man
# In short: as §1
# [32] = biological target: Man(a1-3)[Man(a1-6)]Man(a1-6)[Man(a1-2)Man(a1-3)]Man(b1-4)GlcNAc(b1-4)GlcNAc
# In short: as §1
# [33] = biological target: Man(a1-3)[Man(a1-6)]Man(a1-6)[Man(a1-3)]Man
# In short: as §1
# [34] = biological target: Neu5Ac(a2-3)Gal
# In short: as §1
# [35] = biological target: Neu5Ac(a2-3)Gal(b1-3)GalNAc(b1-4)[Neu5Ac(a2-8)Neu5Ac(a2-3)]Gal(b1-4)Glc
# In short: as §1
# [36] = biological target: Neu5Ac(a2-3)Gal(b1-4)GlcNAc
# In short: as §1
# [37] = biological target: Neu5Ac(a2-3)Gal(b1-4)GlcNAc(b1-2)Man(a1-3)[GlcNAc(b1-2)Man(b1-4)GlcNAc(b1-2)Man(a1-6)]Man(b1-4)GlcNAc(b1-4)GlcNAc
# In short: as §1
# [38] = biological target: Neu5Ac(a2-3)Gal(b1-4)GlcNAc(b1-3)Gal(b1-4)GlcNAc(b1-3)Gal(b1-4)GlcNAc
# In short: as §1
# [39] = biological target: Neu5Ac(a2-6)GlcNAc(b1-4)GlcNAc(b1-4)GlcNAc
# In short: as §1
# [40] = biological target: Neu5Ac9Ac(a2-3)Gal(b1-4)GlcNAc
# In short: as §1
# [41] = biological target: Neu5Ac9Ac(a2-6)Gal(b1-4)GlcNAc
# In short: as §1
binder,measurement,setting,value
"ConA (Canavalia ensiformis), P02866 (protein) MAISKKSSLFLPIFTFITMFLMVVNKVSSSTHETNALHFMFNQFSKDQKDLILQGDATTGTDGNLELTRVSSNGSPQGSSVGRALFYAPVHIWESSAVVASFEATFTFLIKSPDSHPADGIAFFISNIDSSIPSGSTGRLLGLFPDANVIRNSTTIDFNAAYNADTIVAVELDTYPNTDIGDPSYPHIGIDIKSVRSKKTAKWNMQNGKVGTAHIIYNSVDKRLSAVVSYPNADSATVSYDVDLDNVLPEWVRVGLSASTGLYKETNTILSWSFTSKLKSNEIPDIATVV",glycan array binding signal (z-score),[1],-0.286
same,glycan array binding signal (z-score),[2],-0.189
same,glycan array binding signal (z-score),[3],-0.056
same,glycan array binding signal (z-score),[4],-0.278
same,glycan array binding signal (z-score),[5],-0.245
same,glycan array binding signal (z-score),[6],-0.279
same,glycan array binding signal (z-score),[7],-0.245
same,glycan array binding signal (z-score),[8],0.087
same,glycan array binding signal (z-score),[9],-0.274
same,glycan array binding signal (z-score),[10],-0.129
same,glycan array binding signal (z-score),[11],-0.225
same,glycan array binding signal (z-score),[12],-0.192
same,glycan array binding signal (z-score),[13],0.311
same,glycan array binding signal (z-score),[14],-0.211
same,glycan array binding signal (z-score),[15],-0.196
same,glycan array binding signal (z-score),[16],-0.24
same,glycan array binding signal (z-score),[17],-0.228
same,glycan array binding signal (z-score),[18],-0.208
same,glycan array binding signal (z-score),[19],-0.214
same,glycan array binding signal (z-score),[20],-0.201
same,glycan array binding signal (z-score),[21],-0.108
same,glycan array binding signal (z-score),[22],-0.317
same,glycan array binding signal (z-score),[23],-0.264
same,glycan array binding signal (z-score),[24],-0.088
same,glycan array binding signal (z-score),[25],4.9
same,glycan array binding signal (z-score),[26],3.94
same,glycan array binding signal (z-score),[27],7.48
same,glycan array binding signal (z-score),[28],3.33
same,glycan array binding signal (z-score),[29],7.39
same,glycan array binding signal (z-score),[30],4.46
same,glycan array binding signal (z-score),[31],5.51
same,glycan array binding signal (z-score),[32],4.75
same,glycan array binding signal (z-score),[33],4.27
same,glycan array binding signal (z-score),[34],-0.283
same,glycan array binding signal (z-score),[35],-0.248
same,glycan array binding signal (z-score),[36],-0.29
same,glycan array binding signal (z-score),[37],-0.041
same,glycan array binding signal (z-score),[38],-0.269
same,glycan array binding signal (z-score),[39],-0.184
same,glycan array binding signal (z-score),[40],-0.009
same,glycan array binding signal (z-score),[41],-0.243
